Test results published in PubChem BioAssay (NCI).
This is part of a sample that, as a whole, favours compounds with a hit. Of some 83,000 tested, about 20% had one in any assay.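 Note: values are percent growth. 100 is the growth of untreated cells, values between 100 and 0 indicate rising inhibition; between -100 and 0 indicates cell death.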 Calls of active or inactive are those of the source. How the source made its calls: active means growth percent below 10; inactive means the rest.

The compounds below were run on RPMI-8226 leukemia (assay: NCI-60 one-dose screen, 48 h (100 = growth as untreated, 0 = no growth, -100 = all killed)). Settings: 10 µM unless noted.

SMILES	growth
O=C(NNC(=O)N1c2ccccc2C=Cc2ccccc21)c1ccc2ccccc2c1	96.7% (inactive)
CCOC(=O)C1C(=O)C=C(c2ccc(OC)cc2)CC1c1sc(N(C)Cc2ccccc2)nc1Cl (stereo not drawn)	63.9% (inactive)
CCc1cnc(=S)n(-c2ccccc2)c1	119% (inactive)
CCN(CC)c1ccc2[nH]c3c(C(N)=O)cc(=O)c(=O)c=3oc2c1	-1.62% (active)
CC1(C)C(=O)/C(=C\c2ccc(C(F)(F)F)cc2)C[C@]2(C)[C@H]3CC[C@@H]4[C@H]5[C@H](C(=O)/C=C/c6ccc(C(F)(F)F)cc6)CC[C@]5(CO)CC[C@@]4(C)[C@]3(C)CC[C@@H]12	88.6% (inactive)
O=[N+]([O-])c1ccc(Sc2ncccn2)c([N+](=O)[O-])c1	-29.3% (active)
CC(C)(C)OC(=O)NC(CSCc1ccccc1)C(=O)ON1C(=O)CCC1=O (stereo not drawn)	97.5% (inactive)
C/C(=C\c1ccc(OCC(=O)O)c(Cl)c1Cl)[N+](=O)[O-]	99.7% (inactive)
CC(C)CC1NC(C)(C)CO1 (stereo not drawn)	103% (inactive)
CC(NNC(C)c1ccccc1)c1ccccc1 (stereo not drawn)	97.8% (inactive)
CC(C)(C)n1cc(-c2ccnc(NCCCNS(=O)(=O)c3ccc(C(F)(F)F)cc3)c2)c(-c2cccc(O)c2)n1	-9.47% (active)
CC(C)(C)n1cc(-c2ccnc(NCCCNS(=O)(=O)c3ccc(Br)cc3)c2)c(-c2cccc(O)c2)n1	-6% (active)
Cn1cc(-c2cnc3ccc(NC(=O)Nc4ccc(F)c(Br)c4)cc3n2)cn1	-34.1% (active)
CC(C)(C)c1[nH]nc2c1C(c1cc3ccccc3[nH]c1=O)Nc1cc(C(=O)Nc3ccc(Cl)cc3)ccc1N2 (stereo not drawn)	42.5% (inactive)
O=C([O][Sn]([O]C(=O)c1ccccn1)([c]1ccccc1)[c]1ccccc1)c1ccccn1	26% (inactive)
CC(C)(C)N1CCC1C(N)=O (stereo not drawn)	87.5% (inactive)
CC(C)(C)n1cc(-c2ccnc(NCCCNS(=O)(=O)c3ccc(Cl)cc3)c2)c(-c2cccc(O)c2)n1	-29.7% (active)
O=C(Nc1ccc(NCCN2CCOCC2)nc1)c1ccc([N+](=O)[O-])cc1	107% (inactive)
COc1cc(-c2ncn(/C=C\C(=O)OC(C)C)n2)cc(C(F)(F)F)c1	67.5% (inactive)
O=C(NNC(=O)N1c2ccccc2C=Cc2ccccc21)c1ccccc1	104% (inactive)

SMILES	growth
CC(C)(C)n1cc(-c2ccnc(NCCNS(=O)(=O)c3ccc(Cl)cc3)c2)c(-c2cccc(O)c2)n1	23.8% (inactive)
Clc1ccccc1-c1nc2ccccc2[nH]1	74% (inactive)
CC(C)(C)n1cc(-c2ccnc(NCCNS(=O)(=O)c3ccc(C(F)(F)F)cc3)c2)c(-c2cccc(O)c2)n1	4.88% (active)
CC(=O)Oc1csc(N(C(C)=O)c2cc(C(=O)O)cc(C(=O)O)c2)n1	43.3% (inactive)
COc1ccncc1S(=O)(=O)NC(=O)Nc1ccc(Cl)c(Cl)c1	46.2% (inactive)
COc1ccc(-c2nc(/C=N/Nc3cc(C)nc4ccc(Cl)cc34)c(C)o2)cc1	-50.8% (active)
COc1ccc(C(=O)N2NC(=O)/C(=C/c3ccccc3F)N=C2c2ccccc2)cc1	119% (inactive)
CCOC(=O)CC(=O)OC	97.4% (inactive)
CN1C=CN(Cc2ccc(-c3ccccn3)nc2)[CH-]1.CN1C=CN(Cc2ccc(-c3ccccn3)nc2)[CH-]1.[Au+3]	18.1% (inactive)
COc1cccc(/C=C2\Oc3cc(OCCCN4CCCC4)ccc3C2=O)c1OC	88.6% (inactive)
O=C1C(Cl)=C(Nc2ccccn2)C(=O)c2ccccc21	56.5% (inactive)
Cc1ccc2[nH]c(=O)c3c(c2c1)Oc1ncn2nc(-c4ccco4)nc2c1C3c1ccc(Cl)cc1 (stereo not drawn)	101% (inactive)
COc1ccc(C2CC(c3ccc(OC)cc3OC)=NN2c2ccc(S(N)(=O)=O)cc2)cc1 (stereo not drawn)	2.07% (active)
c1ccc(-c2nnc(-c3ccccn3)s2)nc1	54.8% (inactive)
Clc1cc2c(nn1)Nc1ccccc1S2	78.1% (inactive)
O=[N+]([O-])c1cc(S(=O)(=O)Oc2ccccc2)ccc1Cl	17% (inactive)
COc1cc(/C=N\NC(=O)CN2CCN(c3cc4c(cc3F)c(=O)c(C(=O)N/N=C/c3cc(OC)c(OC)c(OC)c3)cn4C3CC3)CC2)cc(OC)c1OC	0.709% (active)
NC1=C(/C(N)=N/O)C(c2ccccc2)c2ccc3ccccc3c2O1 (stereo not drawn)	19.1% (inactive)
OCc1ncc(-c2ccccc2)s1	87.6% (inactive)

These compounds were tested on OVCAR-8 ovarian in the same assay as above. Settings: 10 µM unless noted.

SMILES	growth
O=C(NNC(=O)N1c2ccccc2C=Cc2ccccc21)c1ccc2ccccc2c1	94.9% (inactive)
CCOC(=O)C1C(=O)C=C(c2ccc(OC)cc2)CC1c1sc(N(C)Cc2ccccc2)nc1Cl (stereo not drawn)	80.9% (inactive)
CCc1cnc(=S)n(-c2ccccc2)c1	113% (inactive)
CCN(CC)c1ccc2[nH]c3c(C(N)=O)cc(=O)c(=O)c=3oc2c1	0.295% (active)
CC1(C)C(=O)/C(=C\c2ccc(C(F)(F)F)cc2)C[C@]2(C)[C@H]3CC[C@@H]4[C@H]5[C@H](C(=O)/C=C/c6ccc(C(F)(F)F)cc6)CC[C@]5(CO)CC[C@@]4(C)[C@]3(C)CC[C@@H]12	79.6% (inactive)
O=[N+]([O-])c1ccc(Sc2ncccn2)c([N+](=O)[O-])c1	65.8% (inactive)
CC(C)(C)OC(=O)NC(CSCc1ccccc1)C(=O)ON1C(=O)CCC1=O (stereo not drawn)	104% (inactive)
C/C(=C\c1ccc(OCC(=O)O)c(Cl)c1Cl)[N+](=O)[O-]	93.7% (inactive)
CC(C)CC1NC(C)(C)CO1 (stereo not drawn)	105% (inactive)
CC(NNC(C)c1ccccc1)c1ccccc1 (stereo not drawn)	115% (inactive)
CC(C)(C)n1cc(-c2ccnc(NCCCNS(=O)(=O)c3ccc(C(F)(F)F)cc3)c2)c(-c2cccc(O)c2)n1	28% (inactive)
CC(C)(C)n1cc(-c2ccnc(NCCCNS(=O)(=O)c3ccc(Br)cc3)c2)c(-c2cccc(O)c2)n1	41.1% (inactive)
Cn1cc(-c2cnc3ccc(NC(=O)Nc4ccc(F)c(Br)c4)cc3n2)cn1	7.83% (active)
CC(C)(C)c1[nH]nc2c1C(c1cc3ccccc3[nH]c1=O)Nc1cc(C(=O)Nc3ccc(Cl)cc3)ccc1N2 (stereo not drawn)	75.3% (inactive)
O=C([O][Sn]([O]C(=O)c1ccccn1)([c]1ccccc1)[c]1ccccc1)c1ccccn1	93.6% (inactive)
CC(C)(C)N1CCC1C(N)=O (stereo not drawn)	102% (inactive)
CC(C)(C)n1cc(-c2ccnc(NCCCNS(=O)(=O)c3ccc(Cl)cc3)c2)c(-c2cccc(O)c2)n1	6.22% (active)
O=C(Nc1ccc(NCCN2CCOCC2)nc1)c1ccc([N+](=O)[O-])cc1	96.2% (inactive)
COc1cc(-c2ncn(/C=C\C(=O)OC(C)C)n2)cc(C(F)(F)F)c1	9.36% (active)
O=C(NNC(=O)N1c2ccccc2C=Cc2ccccc21)c1ccccc1	105% (inactive)

SMILES	growth
CC(C)(C)n1cc(-c2ccnc(NCCNS(=O)(=O)c3ccc(Cl)cc3)c2)c(-c2cccc(O)c2)n1	65.1% (inactive)
Clc1ccccc1-c1nc2ccccc2[nH]1	106% (inactive)
CC(C)(C)n1cc(-c2ccnc(NCCNS(=O)(=O)c3ccc(C(F)(F)F)cc3)c2)c(-c2cccc(O)c2)n1	58.5% (inactive)
CC(=O)Oc1csc(N(C(C)=O)c2cc(C(=O)O)cc(C(=O)O)c2)n1	104% (inactive)
COc1ccncc1S(=O)(=O)NC(=O)Nc1ccc(Cl)c(Cl)c1	97.8% (inactive)
COc1ccc(-c2nc(/C=N/Nc3cc(C)nc4ccc(Cl)cc34)c(C)o2)cc1	-82% (active)
COc1ccc(C(=O)N2NC(=O)/C(=C/c3ccccc3F)N=C2c2ccccc2)cc1	101% (inactive)
CCOC(=O)CC(=O)OC	103% (inactive)
CN1C=CN(Cc2ccc(-c3ccccn3)nc2)[CH-]1.CN1C=CN(Cc2ccc(-c3ccccn3)nc2)[CH-]1.[Au+3]	13.3% (inactive)
COc1cccc(/C=C2\Oc3cc(OCCCN4CCCC4)ccc3C2=O)c1OC	94% (inactive)
O=C1C(Cl)=C(Nc2ccccn2)C(=O)c2ccccc21	29.5% (inactive)
Cc1ccc2[nH]c(=O)c3c(c2c1)Oc1ncn2nc(-c4ccco4)nc2c1C3c1ccc(Cl)cc1 (stereo not drawn)	93.4% (inactive)
COc1ccc(C2CC(c3ccc(OC)cc3OC)=NN2c2ccc(S(N)(=O)=O)cc2)cc1 (stereo not drawn)	77% (inactive)
c1ccc(-c2nnc(-c3ccccn3)s2)nc1	94% (inactive)
Clc1cc2c(nn1)Nc1ccccc1S2	96.2% (inactive)
O=[N+]([O-])c1cc(S(=O)(=O)Oc2ccccc2)ccc1Cl	40.7% (inactive)
COc1cc(/C=N\NC(=O)CN2CCN(c3cc4c(cc3F)c(=O)c(C(=O)N/N=C/c3cc(OC)c(OC)c(OC)c3)cn4C3CC3)CC2)cc(OC)c1OC	22.4% (inactive)
NC1=C(/C(N)=N/O)C(c2ccccc2)c2ccc3ccccc3c2O1 (stereo not drawn)	17.2% (inactive)
OCc1ncc(-c2ccccc2)s1	107% (inactive)
